An excerpt weighted towards active compounds, which were near 2.7% of everything screened.
PAFAH1B3 FP inh – inhibitors of human PAFAH1B3; recombinant PAFAH1B3, FP-rhodamine probe, fluorescence polarization; inhibition, % at 3.39 µM; hit rate 0.28% among 340,000; AID 492972;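 active = inhibition above the screen-wide average of all tested compounds plus 3 SD, cut at about 25% in these data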;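 note: 0% = enzyme with DMSO only and 100% = wells lacking PAFAH1B3 protein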
Target sequence (Q15102 whole entry, looked up): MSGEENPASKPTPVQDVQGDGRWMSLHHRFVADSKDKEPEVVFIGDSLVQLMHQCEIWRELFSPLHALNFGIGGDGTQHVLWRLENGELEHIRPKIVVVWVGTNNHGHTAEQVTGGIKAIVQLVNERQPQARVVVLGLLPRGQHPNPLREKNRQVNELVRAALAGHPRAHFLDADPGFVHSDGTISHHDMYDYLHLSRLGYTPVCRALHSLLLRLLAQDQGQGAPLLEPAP
PAFAH1B2 inh – PAFAH1B2 (human) inhibition | recombinant PAFAH1B2, FP-rhodamine activity probe, fluorescence polarization | inhibition, % at 3.39 µM | hit rate 1.2% among 340,000 | AID 492953;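 active = inhibition above the mean of all tested compounds plus 3 SD, cut at about 24% in these data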;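 note: 0% = enzyme with DMSO and 100% = wells lacking PAFAH1B2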
Target sequence (P68402 whole entry, looked up): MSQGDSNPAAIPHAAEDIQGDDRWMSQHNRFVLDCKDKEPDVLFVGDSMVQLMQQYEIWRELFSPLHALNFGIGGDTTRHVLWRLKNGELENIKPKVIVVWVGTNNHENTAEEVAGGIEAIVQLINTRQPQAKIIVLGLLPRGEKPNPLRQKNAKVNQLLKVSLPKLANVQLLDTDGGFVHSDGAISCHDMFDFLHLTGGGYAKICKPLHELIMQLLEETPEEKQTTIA
PAFAH2 FP inh – PAFAH2 (human) inhibition | recombinant PAFAH2, FP-rhodamine activity probe, fluorescence polarization | inhibition, % at 3.39 µM | hit rate 0.99% among 340,000 | AID 492956;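 active = inhibition above the mean over all tested compounds plus 3 SD, cut at about 30% in these data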;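 note: inhibitors block probe labeling of enzyme so polarization drops; 0% = enzyme with DMSO and 100% = wells lacking PAFAH2 protein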
TCR-CD3 inh – blocks the human TCR-CD3 interaction | inhibition, % at 9.4 µM | TAMRA-labeled TCR probe fluorescence, biochemical | AID 651800 | hit rate 0.37% among 360,000; in the data active = inhibition above about 19%;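 note: recombinant mutant TCR 2C K166C tagged with TAMRA read by polarization; 0% = receptor in buffer alone and 100% = receptor with positive control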
pPAFAH inh – pPAFAH (human) enzyme inhibition. Q13093. recombinant pPAFAH, FP-rhodamine probe fluorescence polarization. inhibition, % at 3.39 µM. hit rate 1.5% among 330,000. AID 463082;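 active = inhibition above the mean inhibition across the screen plus 3 SD, cut at about 25% in these data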;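 note: inhibitors block binding of the rhodamine activity-based probe so polarization drops; 0% = enzyme with DMSO and 100% = wells lacking pPAFAH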
PAFAH2 confirm – confirmation of human PAFAH2 inhibitors; hit rate 65% among 2,300; shares compounds with PAFAH2 FP inh; inhibition, % at 3.39 µM; recombinant PAFAH2, FP-rhodamine activity probe, fluorescence polarization; AID 493030;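 active = mean inhibition over three repeats above a set limit taken from the earlier primary screen, cut at about 30% in these data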;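 note: inhibitor blocks binding of rhodamine activity probe so polarization falls; 0% = enzyme with DMSO and 100% = wells lacking PAFAH2 protein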
An asterisk follows results filed as active; . = no result shown.

SMILES	PAFAH1B3 FP inh	PAFAH1B2 inh	PAFAH2 FP inh	TCR-CD3 inh	pPAFAH inh	PAFAH2 confirm
Cn1cccc1C(=O)OCC(=O)Nc1ccc2c(c1)OCO2	-5	0	27	0	0	.
O=C(c1cc2c(s1)CCCC2)n1cccn1	-1	1	63*	.	21	55*
COc1ccccc1/C=C/C(=O)OCC(=O)NCc1ccc2c(c1)OCO2	6	5	51*	-6	14	33*
COc1ccccc1/C=C/C(=O)OCC(=O)Nc1ccc2c(c1)OCO2	7	0	79*	4	16	85*
Cc1ccc(C(=O)NC2CCCCN(C)C2=O)c(C)c1 (stereo unspecified)	.	.	.	-2	.	.
O=C(OCC(=O)N1CCCc2ccccc21)c1cccc(S(=O)(=O)N2CCOCC2)c1	10	3	20	3	0	.
Cn1nnnc1SCC1=C(C(=O)O)N2C(=O)C(NC(=O)C3CC3c3ccccc3)C2SC1 (stereo unspecified)	-3	7	44*	6	1	6
CCOC(=O)C1C(=O)N(C(=O)c2ccc(OC)cc2)CC1c1ccccc1 (stereo unspecified)	11	1	95*	7	18	75*
CCOc1ncccc1C(=O)OCC(=O)Nc1cc(S(=O)(=O)N2CCCCC2)ccc1Cl	4	1	68*	-8	.	55*
Cc1c(C2Nc3ccccc3C2C)[nH]c2ccccc12 (stereo unspecified)	.	.	.	3	.	.
N#Cc1ccc(S(=O)(=O)NCC2CCN(C(=O)C(=O)c3cc4ccccc4o3)CC2)cc1	.	.	.	4	.	.
COc1ccccc1N(Cc1cc(=O)[nH]c2ccccc12)C(=O)C(C)C	1	0	-1	-9	2	.
CCS(=O)(=O)N1Cc2ccccc2CC1C(=O)NCCc1ccccc1 (stereo unspecified)	8	8	-6	3	11	.
CC1(c2nc3ccccc3[nH]2)CCC(=O)N1Cc1cccs1 (stereo unspecified)	.	.	.	9	.	.
Cc1cccc(N2C(=O)c3cccc4c(N5CCCCC5)c([N+](=O)[O-])cc(c34)C2=O)c1C	9	2	-4	4	3	.
CC(C)(C)C(=O)NCC12C=CC(O1)C1C(=O)N(c3ccccc3)C(=O)C12 (stereo unspecified)	2	1	5	-3	4	.
C=CC(=O)NC1CCCCN(CCC)C1=O (stereo unspecified)	.	.	.	-1	.	.
Cc1nc2ccc(C(=O)N3CCN(C(=O)c4ccco4)CC3)cn2c1N(C)C(=O)CCc1ccccc1	.	.	.	-10	.	.
C=CCOc1c(Br)cc(/C=C2\SC(=Nc3ccccc3)NC2=O)cc1OC	8	-5	-6	0	.	.
Cc1c(NS(=O)(=O)c2cccc(C(=O)OCC(=O)N(C)C3CCCCC3)c2)c(=O)n(-c2ccccc2)n1C	2	2	34*	4	5	21
CN(C(=O)COC(=O)c1ccc(NS(=O)(=O)c2cccs2)cc1)C1CCCCC1	12	0	70*	-1	22	72*
NC(=O)C1CC(=O)N(c2ccc(OCC(=O)N3CCCC3)cc2)C1 (stereo unspecified)	6	2	57*	5	.	48*
O=C(COC(=O)C1CC2CCCC(C1)C2=O)Nc1ccccc1 (stereo unspecified)	11	1	64*	3	2	60*
CCN1C(=O)c2ccc(-c3nc4ccccc4c(=O)o3)cc2C1=O	11	2	35*	-4	-3	63*
CCN(CC)S(=O)(=O)c1cccc(NC(=O)COC(=O)/C=C/c2cccs2)c1	-5	3	67*	-2	9	58*
SMILES	PAFAH1B3 FP inh	PAFAH1B2 inh	PAFAH2 FP inh	TCR-CD3 inh	pPAFAH inh	PAFAH2 confirm
CCN(CC)S(=O)(=O)c1cccc(NC(=O)COC(=O)C2CC3C=CC2C3)c1 (stereo unspecified)	-3	3	38*	-7	20	26
COc1cccc(/C=C/C(=O)OCC(=O)c2ccccc2)c1OC	11	7	58*	2	9	34*
CC(=O)c1ccc(NC(=O)c2ccc(CNc3c(N4CCCC4)c(=O)c3=O)cc2)cc1	-5	7	62*	-5	7	65*
O=C(OCC(=O)c1ccccc1Br)c1ccncc1	1	3	2	0	4	.
CCOC(=O)c1c(C)n(-c2ccc(C)cc2)c2ccc(OCC(O)CNCCCO)cc12 (stereo unspecified)	-4	4	-1	3	11	.
CC1Cc2ccccc2N1C(=O)COC(=O)/C=C/c1cccc(F)c1 (stereo unspecified)	1	1	10	2	2	.
Cc1ccc(S(=O)(=O)N2CCOCC2)cc1NC(=O)COC(=O)c1ccc(Cl)s1	6	6	44*	0	3	32*
O=C(OCc1nnc(-c2ccccc2)o1)c1ccc(-n2cnnn2)cc1	9	6	13	5	-18	.
CO[C@@H]1CN(C)C(=O)c2cc(NC(=O)NC3CCCCC3)ccc2OC[C@@H](C)N(CCc2ccccc2)C[C@@H]1C	.	.	.	1	.	.
COC(=O)[C@@H](Cc1ccc(O)cc1)NC(=O)[C@H]1O[C@@H](n2cnc3c(=O)[nH]c(N)nc32)[C@H](O)[C@@H]1O	.	.	.	1	.	.
Cc1ccsc1C(=O)OCC(=O)Nc1ccc(Cl)cn1	12	2	78*	-6	19	48*
COC(=O)N1Cc2ccnnc2CC1c1ccccc1-c1ccccc1 (stereo unspecified)	.	.	.	4	.	.
COc1ccc(/C=C/C(=O)OCC(=O)Nc2ccc(Cl)c(S(=O)(=O)N(C)C)c2)cc1OC	-3	-5	84*	-5	15	75*
Cc1ccc(-c2ccc(/C=N/NC(=O)Cc3nnc(N)s3)o2)cc1Cl	6	-1	55*	3	24	20
O=C(COC(=O)CC1CCCC1)Nc1ccc(Br)cc1F	-2	-1	47*	1	22	41*
COC(=O)[C@]12C[C@H](CC(=O)NCc3cccc(C(F)(F)F)c3)C(=O)N(Cc3ccccc3)C1=C[C@H](C(C)C)O[C@@H]2C1CC1	.	.	.	4	.	.
N/C(CS(=O)(=O)c1ccccc1)=N\OC(=O)c1ccc(F)cc1	5	3	52*	-2	9	40*
O=C(COC(=O)c1ccc2ncsc2c1)Nc1ccccc1Br	6	0	63*	1	-5	43*
CCCCC1=CC2=CC(=O)C(C)(OC(=O)C3CCCC3)C(=O)C2=CO1 (stereo unspecified)	10	-1	6	2	20	.
COc1ccc(/C=C2/SC(=S)N(CCCC(=O)Nc3ccccc3C(=O)O)C2=O)cc1	-6	10	18	0	11	.
CC(C)C(=O)NC(=S)Nc1ccc(S(=O)(=O)NC2CCCCC2)cc1	8	5	-2	1	-2	.
Cc1cc(C)cc(NC(=O)COC(=O)c2cccc(S(=O)(=O)N3CCCCC3)c2)c1	6	-4	65*	-5	9	52*
O=C(COC(=O)/C=C/c1cccc(F)c1)NC1CCCC1	0	-3	73*	10	9	67*
O=C(COC(=O)c1ccc(Br)cc1)NCC1CCCO1 (stereo unspecified)	12	2	24	5	13	.
Nc1cc(C(=O)OCC(=O)NCc2ccco2)ccc1Cl	0	1	36*	6	16	30*
